Test results as given in PubChem BioAssay (NCI).
Several values for one entry are separate records, joined by “and”; a condition that tells them apart may be missing. Identical values can stand only once. The panel holds about 83,000 compounds, 20% with a hit somewhere; the sample as a whole holds those more often.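 Cell lines were cultured in 96-well plates, exposed to a single compound concentration, and assessed for percent growth 48 hours later.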 Activity calls are given as the source filed them. How the source made its calls: active means growth percent below 10; inactive means the rest.

What was measured:
Assay in all cases: NCI-60 one-dose screen, 48 h (100 = growth as untreated, 0 = no growth, -100 = all killed)
NCI/ADR-RES ovarian = details: 10 µM
T-47D breast = details: 10 µM
BT-549 breast = details: 10 µM
MDA-MB-435 melanoma = details: 10 µM
SW-620 colon = details: 10 µM
MCF7 breast = details: 10 µM unless noted
HCT-116 colon = details: 10 µM
KM12 colon = details: 10 µM
HCC-2998 colon = details: 10 µM

Measured: growth

CC[C@@]1(O)C[C@H](OC2CC(N(C)C)C(O)C(C)O2)c2c(cc3c(c2O)C(=O)c2c(O)ccc(O)c2C3=O)[C@H]1C(=O)OC (stereo partly specified)
active: NCI/ADR-RES ovarian -64.1% | T-47D breast -42% | BT-549 breast -80.2% | MDA-MB-435 melanoma -95.7% | SW-620 colon -90.5% | MCF7 breast -39.6% | HCT-116 colon -70.5% | KM12 colon -58.1%

Cc1ccc(C(=O)C2C(c3ccccc3)N2C2CCCCC2)cc1 (stereo unspecified)
inactive: NCI/ADR-RES ovarian 103% and 99.7% | T-47D breast 87.8% and 89.7% | BT-549 breast 104% and 105% | MDA-MB-435 melanoma 95% and 88.3% | SW-620 colon 106% and 95.2% | MCF7 breast 97% and 94.2% | HCT-116 colon 92.5% and 75.3% | HCC-2998 colon 114% and 113% | KM12 colon 111% and 100%

[Cl][Hg][c]1ccc2ccccc2c1
active: T-47D breast -56.8% | BT-549 breast -99% | MDA-MB-435 melanoma -76.2% | SW-620 colon -92.4% | MCF7 breast -61.5% | HCT-116 colon -100% | HCC-2998 colon -49% | KM12 colon 1.74%
inactive: NCI/ADR-RES ovarian 63.9%

Cc1cc(C(C)(C)c2ccc(O)c(C)c2)ccc1O
inactive: NCI/ADR-RES ovarian 88.1% | T-47D breast 81.3% | BT-549 breast 108% | MDA-MB-435 melanoma 80.4% | SW-620 colon 97.2% | MCF7 breast 119% | HCT-116 colon 86.4% | HCC-2998 colon 104% | KM12 colon 92.3%

CC(C)C1(NC(=O)C2CC3c4cccc5[nH]cc(c45)CC3N(C)C2)OC2(O)C3CCCN3C(=O)C(Cc3ccccc3)N2C1=O (stereo unspecified)
inactive: NCI/ADR-RES ovarian 102% | T-47D breast 103% | BT-549 breast 91.4% | MDA-MB-435 melanoma 102% | SW-620 colon 103% | MCF7 breast 95.8% | HCT-116 colon 95.8% | HCC-2998 colon 105% | KM12 colon 106%

C/C(=C\c1ccc(Cl)c(Cl)c1)[N+](=O)[O-]
-89.1% (active) and 98.6% (inactive): SW-620 colon
inactive: NCI/ADR-RES ovarian 30.8% and 93.2% | BT-549 breast 76.3% and 103% | MDA-MB-435 melanoma 126% | HCC-2998 colon 99.6% and 100%
-91.5% (active) and 88.2% (inactive): HCT-116 colon
-35.5% (active) and 98.3% (inactive): KM12 colon
-79.3% (active) and 57.7% (inactive): T-47D breast

CN(CCCl)c1ccc(/C=C/C2=[N+](C)c3ccccc3C2(C)C)cc1
inactive: NCI/ADR-RES ovarian 105% | T-47D breast 29.3% | BT-549 breast 20.7% | MDA-MB-435 melanoma 12% | SW-620 colon 19.8% | HCC-2998 colon 26% | KM12 colon 12.6%
active: HCT-116 colon 7.48%

O=[N+]([O-])c1ccc(N(CCO)CCO)c2c1no[n+]2[O-]
active: T-47D breast -14.9% | BT-549 breast -61.3% | MDA-MB-435 melanoma 2.88% | SW-620 colon 0.768% | HCT-116 colon -68.3% | HCC-2998 colon -46.9% | KM12 colon -40.1%
inactive: NCI/ADR-RES ovarian 18.3%

COc1ccccc1[As]=[As]c1ccccc1OC (stereo unspecified)
active: NCI/ADR-RES ovarian -72% | T-47D breast -47.2% | BT-549 breast -91.9% | MDA-MB-435 melanoma -73.2% | SW-620 colon -66.3% | MCF7 breast -38.3% | HCT-116 colon -71.3% | HCC-2998 colon -98.2% | KM12 colon -81.8%

O=c1[nH]c2ccccc2n1C1CCN(CCCC(c2ccc(F)cc2)c2ccc(F)cc2)CC1
-0.627% (active) and 25.7% (inactive): KM12 colon
inactive: NCI/ADR-RES ovarian 48.3% and 23.7% | T-47D breast 55.7% and 10.2% | BT-549 breast 35.8% and 18.5%
active: HCT-116 colon -68.6% and -39.9% | HCC-2998 colon 7.86% and -80.1%
-21.1% (active) and 19.2% (inactive): SW-620 colon
-81% (active) and 19% (inactive): MDA-MB-435 melanoma

O=[N+]([O-])c1cc[n+]([O-])c2ccccc12
active: NCI/ADR-RES ovarian -55.1% | T-47D breast -20.5% | BT-549 breast -65.9% | MDA-MB-435 melanoma -70.7% | SW-620 colon -69.3% | HCT-116 colon -71.2% | HCC-2998 colon -94.5% | KM12 colon -89.5%

NC(=O)c1cc([N+](=O)[O-])c(Cl)c([N+](=O)[O-])c1
inactive: NCI/ADR-RES ovarian 111% | T-47D breast 27.5% | BT-549 breast 113% | MDA-MB-435 melanoma 109% | MCF7 breast 22.3% | HCC-2998 colon 109% | KM12 colon 91.6%
active: SW-620 colon -85.2% | HCT-116 colon -79.3%

CC12OOC(c3ccccc31)c1c2ccc2ccccc12 (stereo unspecified)
inactive: NCI/ADR-RES ovarian 50.3% | MDA-MB-435 melanoma 46.2% | MCF7 breast 48.5%
active: T-47D breast -28.8% | BT-549 breast -82.2% | SW-620 colon -52.1% | HCT-116 colon -94.5% | HCC-2998 colon -91.7% | KM12 colon -53.1%

ClCc1ccc2ccccc2n1
inactive: NCI/ADR-RES ovarian 98.4% | T-47D breast 87% | BT-549 breast 102% | MDA-MB-435 melanoma 93.9% | SW-620 colon 114% | MCF7 breast 103% | HCT-116 colon 91.1% | HCC-2998 colon 105% | KM12 colon 103%

O=S(=O)(F)c1ccc(Cl)cc1
inactive: NCI/ADR-RES ovarian 109% | T-47D breast 105% | BT-549 breast 112% | MDA-MB-435 melanoma 108% | SW-620 colon 100% | MCF7 breast 102% | HCT-116 colon 106% | HCC-2998 colon 83.2% | KM12 colon 104%

C=C1C(=O)O[C@@H]2C[C@@H](C)[C@@H]3C=CC(=O)[C@@]3(C)[C@@H](O)[C@H]12
active: T-47D breast -58.1% | BT-549 breast -85.1% | MDA-MB-435 melanoma -88.2% | SW-620 colon -30.5% | MCF7 breast -4.11% | HCT-116 colon -93.5% | HCC-2998 colon -97.7% | KM12 colon -84.3%
inactive: NCI/ADR-RES ovarian 12.9%

COS(=O)(=O)c1ccccc1
inactive: NCI/ADR-RES ovarian 107% | T-47D breast 104% | BT-549 breast 107% | MDA-MB-435 melanoma 108% | SW-620 colon 108% | HCT-116 colon 102% | HCC-2998 colon 101% | KM12 colon 104%

Cc1cc([N+](=O)[O-])c2ccccc2[n+]1[O-]
active: NCI/ADR-RES ovarian 7.18% and 0.529% | T-47D breast -6.69% and -8.77% | BT-549 breast -36.6% and -19.4% | MDA-MB-435 melanoma -53.1% and -81.3% | SW-620 colon -10.5% and -30% | MCF7 breast -11.2% and 4.36% | HCT-116 colon -26.4% and 0.608% | HCC-2998 colon -67.8% and -90.8% | KM12 colon -40.8% and -59.2%

COc1cc(/C=C/[N+](=O)[O-])cc(OC)c1OC
active: MDA-MB-435 melanoma -22.4% | SW-620 colon -50.5% | MCF7 breast 6.55% | HCT-116 colon -19.2% | HCC-2998 colon -19.9%
inactive: NCI/ADR-RES ovarian 27.3% | T-47D breast 13.1% | BT-549 breast 40.6% | KM12 colon 18.2%

COc1cc(/C=C(/C)[N+](=O)[O-])ccc1O
62.4% (inactive) and -17.5% (active): NCI/ADR-RES ovarian
inactive: BT-549 breast 79.5% and 95.1% | HCC-2998 colon 30.3% and 87.3% | KM12 colon 59.9% and 41.9%
active: T-47D breast -22.6% and -40.3% | MDA-MB-435 melanoma 6.19% | SW-620 colon -68% and -56.1% | MCF7 breast 9.25% and 1.76% | HCT-116 colon -56% and -35.4%

C[C@@H]1C[C@@H]([C@H](O)CC2CC(=O)NC(=O)C2)C(=O)[C@@H](C)C1
active: NCI/ADR-RES ovarian 0.354% | T-47D breast 1.15% | BT-549 breast 3.02% | MDA-MB-435 melanoma 9.77% | SW-620 colon 8.04% | MCF7 breast 9.88% | HCT-116 colon 0.0527% | HCC-2998 colon 2.14% | KM12 colon 5.65%

S=C=NCCc1ccccc1
inactive: NCI/ADR-RES ovarian 21.4% | T-47D breast 40.4% | MDA-MB-435 melanoma 66.4% | SW-620 colon 56% | MCF7 breast 20.3% | HCT-116 colon 27.1% | KM12 colon 41.9%
active: BT-549 breast -20.2%

COc1cc(/C=C\[N+](=O)[O-])ccc1O
7.29% (active) and 67.5% (inactive): SW-620 colon
inactive: NCI/ADR-RES ovarian 83.4% and 98.4% | T-47D breast 32.5% and 71.1% | BT-549 breast 56% | MDA-MB-435 melanoma 78.5% and 51.3% | HCT-116 colon 59.3% and 32.9% | HCC-2998 colon 100% and 83.1% | KM12 colon 80.2% and 77.4%

Cc1cc(C)c(C[N+](C)(C)C)c(C)c1C
active: NCI/ADR-RES ovarian 4.96% | T-47D breast -0.376% | BT-549 breast 7.59% | MDA-MB-435 melanoma 9.06% | SW-620 colon 8.53% | MCF7 breast -10.7% | HCT-116 colon 7.93% | KM12 colon 7.87%
